# Results filed as inconclusive are left out. A number with no mark means an inactive call. Active and inactive are the calls of the source. The call rests on the fitted dose curve; in most records, active means well fitted inhibition curve with a large enough effect; inconclusive means small, poorly fitted or top-dose-only effect; inactive means flat fitted curve, though single readings scatter.
# Legend:
# HEK293 = test: Cytotoxic Profiling of Annotated Libraries Using Quantitative High-Throughput Screening (AID 1296008); conditions: Five cell lines viability, CellTiter-Glo ATP luminescence, 48-72 h; max response: hits give low values; further: potency means the concentration at half of the fitted maximal effect; on max response: on the % scale 0 is the no-effect control and ±100 the full control effect
# Method in brief: (§1)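 Compounds were pin-transferred onto cells and incubated 48 or 72 hr at 37 degree Celsius, 95% humidity. CellTiter-Glo was added, plates sat 10 min at room temperature, then ATP-coupled luminescence was imaged as the viability read-out.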
# HaCat [1] = test: as above; conditions: Five cell lines viability, CellTiter-Glo ATP luminescence, 48-72 h; max response: hits give low values
# Method in brief: as §1
# NIH3T3 = test: as above; conditions: Five cell lines viability, CellTiter-Glo ATP luminescence, 48-72 h; max response: hits give low values
# Method in brief: as §1
# HACAT [2] = test: qHTS assay to identify novel small-molecules to repurpose for Merkel cell carcinoma treatment (AID 1296009); conditions: MCC and control cell lines, CellTiter-Glo viability, 72 h; at 44.8 µM (top of the series) unless noted
# Method in brief: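 Luminescence from CellTiter-Glo, read 10 min after addition at room temperature, reported viability following a 72 hr, 37 degree celsius treatment with NPC or MIPE compounds in titration; values normalized to plate controls.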
# KB-3-1 = test: Cytotoxic Profiling of Annotated Libraries Using Quantitative High-Throughput Screening (AID 1296008); conditions: Five cell lines viability, CellTiter-Glo ATP luminescence, 48-72 h; max response: hits give low values; further: potency means the concentration at half of the fitted maximal effect; on max response: on the % scale 0 is the no-effect control and ±100 the full control effect
# Method in brief: as §1
# Further: nearly all actives have a fitted effect of over 60% in size.
smiles,measurement,setting,value
COc1cccc(-c2cn(-c3ccc(CCN4CCC(O)CC4)cc3)c3ncnc(N)c23)c1,Potency,HEK293,8.2 µM (active)
same,Potency,HaCat [1],5.17 µM (active)
same,Potency,NIH3T3,1.3 µM (active)
C/C(=N\N=C(N)N)c1cc(NC(=O)CCCCCCCCC(=O)Nc2cc(/C(C)=N/N=C(N)N)cc(/C(C)=N/N=C(N)N)c2)cc(/C(C)=N/N=C(N)N)c1,Potency,HEK293,7.31 µM (active)
same,outcome,HaCat [1],inactive
same,max response,NIH3T3,0.565%
same,outcome,HACAT [2],inactive
CC(C)(N)c1ncc(-c2ccc(OC(F)(F)F)cc2)[nH]1,max response,HaCat [1],-18.6%
same,max response,KB-3-1,-11.1%
Cn1cc(-c2cnn3c(N)c(Br)c(C4CCCNC4)nc23)cn1 (centres undefined),Potency,HEK293,1.03 µM (active)
same,Potency,NIH3T3,6.51 µM (active)
COc1c(C(O)CC(C)C)ccc2c1C(=O)OCc1cc(C)cc(O)c1O2 (centres undefined),max response,HaCat [1],0.403%
same,max response,KB-3-1,-22.7%
same,max response,NIH3T3,-2.04%
COc1ccc(OC)c(-c2ccc(NC(=O)c3ccncc3F)cc2)c1,max response,HaCat [1],-19.1%
same,max response,KB-3-1,-12.6%
same,max response,NIH3T3,0.707%
OC1CCC(Nc2nc(-c3ccccc3)nc3[nH]ccc23)CC1 (centres undefined),max response,HaCat [1],-12.5%
same,max response,KB-3-1,7.97%
same,max response,NIH3T3,-18.3%
CC(C)(C)Oc1ccc(OCC2Cc3ccccc3CN2C(=O)c2cccc3ccccc23)cc1 (centres undefined),Potency,HEK293,13 µM (active)
same,max response,NIH3T3,-2.51%
C=C1/C(=C/C=C2\CCC[C@]3(C)[C@@H]([C@@H](C)OCCC(O)(CC)CC)CC[C@@H]23)C[C@@H](O)C[C@@H]1O,max response,HaCat [1],-5.69%
same,max response,KB-3-1,-12.7%
same,max response,NIH3T3,-34.7%
C/C=C(/C)C(=O)OC1CC(C)(C)CC2C3=CCC4C5(C)CCC(O[C@@H]6O[C@H](C(=O)O)[C@@H](O)[C@H](O)[C@H]6O[C@@H]6O[C@H](CO)[C@H](O)[C@H](O[C@@H]7OC[C@H](O)[C@H](O)[C@H]7O[C@@H]7O[C@H](CO)[C@@H](O)[C@H](O)[C@H]7O)[C@H]6O)C(C)(C)C5CCC4(C)C3(C)C(O)C(O)C12CO (some centres undefined),max response,HaCat [1],-10.3%
same,max response,KB-3-1,-3.03%
Cc1ccc(O)cc1Nc1ccnc(Nc2cccc(C(N)=O)c2)n1,Potency,HEK293,14.6 µM (active)
same,Potency,NIH3T3,2.31 µM (active)
C/C=C(\C)C(=O)O[C@H]1C=CC(=O)O[C@H]1/C=C/[C@@H](O)[C@H](C)O,max response,HaCat [1],-16.7%
same,max response,KB-3-1,-19.4%
COc1ccc(S(=O)(=O)n2cnc3cc(C)c(C)cc32)cc1,max response,HaCat [1],-14.6%
same,max response,KB-3-1,-13.8%
CN1c2c(nc(N)[nH]c2=O)NC[C@@H]1CNc1ccc(C(=O)N[C@@H](CCC(=O)O)C(=O)O)cc1,max response,HaCat [1],-4.13%
same,outcome,KB-3-1,inactive
Cn1cc(-c2cnn3c(N)c(Br)c([C@@H]4CCCNC4)nc23)cn1,Potency,HEK293,1.16 µM (active)
same,Potency,NIH3T3,2.06 µM (active)
CN(C)C(=O)NC1(c2ccccc2)CCN(CCC[C@]2(c3ccc(Cl)c(Cl)c3)CCCN(C(=O)c3ccccc3)C2)CC1,Potency,HEK293,16.4 µM (active)
same,Potency,NIH3T3,20.6 µM (active)
C[C@H]1CC[C@@]2(OC1)O[C@H]1CC3[C@@H]4CC[C@@H]5C[C@@H](O[C@@H]6O[C@H](CO)[C@@H](O[C@@H]7O[C@@H](C)[C@H](O)[C@@H](O)[C@H]7O)[C@H](O)[C@H]6O[C@@H]6O[C@H](CO)[C@@H](O)[C@H](O)[C@H]6O)CC[C@]5(C)C4CC[C@]3(C)[C@H]1[C@@H]2C (some centres undefined),max response,HaCat [1],-24.5%
same,max response,KB-3-1,0.898%
C=C1C(=O)O[C@@H]2C[C@@]3(C)C[C@@H](O)C[C@H](C)C3=C[C@H]12,max response,HaCat [1],-8.34%
same,outcome,KB-3-1,inactive
Cc1cn2cc(C(=O)N(C)CCO)cc(NC3CCOc4cccc(C)c43)c2n1 (centres undefined),max response,HaCat [1],-18.4%
same,outcome,KB-3-1,inactive
C[C@@H]1CCCN1CCc1cc2cc(-c3ccc(C#N)cc3)ccc2o1,max response,HaCat [1],-29.3%
same,max response,KB-3-1,-23.6%
COc1ccc(Oc2c(Cl)cnn(-c3cc(C)cc(C)c3)c2=O)cc1,Potency,HEK293,8.2 µM (active)
same,Potency,NIH3T3,25.9 µM (active)
C=C1C(=O)OC2/C=C(\CO)CC/C=C(\C=O)C(OC)C(OC(=O)C(C)CC)C12 (centres undefined),max response,HaCat [1],-18%
same,outcome,KB-3-1,inactive
O=C(NC1CCN(CCCCC2(C(=O)NCC(F)(F)F)c3ccccc3-c3ccccc32)CC1)c1ccccc1-c1ccc(C(F)(F)F)cc1,Potency,HEK293,11.6 µM (active)
same,Potency,NIH3T3,7.31 µM (active)
O=C(NCCN1CCOCC1)c1cc2c(Oc3ccc(NC(=O)C4(C(=O)Nc5ccc(F)cc5)CC4)cc3)ccnc2[nH]1,max response,HaCat [1],-28.8%
same,max response,KB-3-1,4.4%
same,Potency,NIH3T3,6.51 µM (active)
CC(C)CCNC(=O)[C@H](CC(C)C)NC(=O)[C@H]1O[C@@H]1C(=O)O,max response,HaCat [1],-18.1%
same,max response,KB-3-1,2.67%
Cn1ncnc1[C@H]1c2n[nH]c(=O)c3cc(F)cc(c23)N[C@@H]1c1ccc(F)cc1,Potency,HaCat [1],3.17 µM (active)
same,max response,KB-3-1,-8.81%
O=c1ccc2ccc(OCCCCN3CCN(c4cccc5sccc45)CC3)cc2[nH]1,Potency,HEK293,11.6 µM (active)
same,max response,NIH3T3,-13.6%
COc1cc2nc(N3CCN(C(=O)c4ccco4)C4CCCCC43)nc(N)c2cc1OC (centres undefined),max response,HaCat [1],4.28%
same,Potency,KB-3-1,20.6 µM (active)
